The record followed here is PubChem BioAssay.

Values joined by “and” are separate entries in the source; they are usually repeats but may differ in a detail not shown here. Equal entries are not always repeated. Active and inactive are the calls of the source.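 How the source made its calls, unless noted: active means inhibition at or above 50% relative to wild type and mutant plate controls; inactive means inhibition below 50%.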

A short description of experiment [1]: reduction of polyQ htt aggregates in cells – imaging, exon1htt(103Q)mCFP cells, high-content imaging, primary screen (AID 483;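 active means visual image review flags a hit and inhibition of aggregation exceeds 20%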;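 further: compound exposure lasted 3 days before fixation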;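 on nuclei count: percent of the per-plate median nuclei count of sample wells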). To be noted: exon1htt(103Q)mCFP cell line, aggregate imaging, at 2 µM; inhibition of aggregation: stronger effect = higher value; nuclei count: measured here: cell count, toxicity.
A short description of experiment [2]: endothelial E-selectin expression blockers – imaging, HUVEC, immunofluorescence, MLSMR starter and 10KST1 sets, primary screen (AID 487;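 active means visually confirmed hit in the image check and inhibition above 20%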;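 on inhibition: signal is fraction of cell area covered by stained E-selectin grains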;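 on nuclei count: 100% = median nuclei count of all wells on the same plate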). The conditions noted are these: HUVEC TNFalpha-induced E-selectin immunofluorescence imaging, at 2 µM; inhibition: stronger effect = higher value; nuclei count: measured here: cell number, toxicity.
Experiment [3] in a line: Primary imaging screen for DUSP6 inhibitors that restore phospho-Erk in transfected HeLa cells, chemical complementation (AID 609;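 active means compounds giving at least 50% inhibition in the cell-based MKP-3 phosphatase rescue imaging test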;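 on inhibition: phospho-Erk level distribution per well compared with pooled transfected vehicle control wells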). To be noted: HeLa MKP-3 transfected, phospho-Erk imaging KS statistic, at 10 µM.
In experiment [4] the target is Dual specificity protein phosphatase 6 (Homo sapiens) (UniProt Q16828). The experiment is described as above. The conditions noted are these: HeLa MKP-3 transfected, phospho-Erk imaging KS statistic, at 10 µM, stronger effect = higher value.
Chain of Dual specificity protein phosphatase 6 (Homo sapiens) (Q16828 whole entry, looked up): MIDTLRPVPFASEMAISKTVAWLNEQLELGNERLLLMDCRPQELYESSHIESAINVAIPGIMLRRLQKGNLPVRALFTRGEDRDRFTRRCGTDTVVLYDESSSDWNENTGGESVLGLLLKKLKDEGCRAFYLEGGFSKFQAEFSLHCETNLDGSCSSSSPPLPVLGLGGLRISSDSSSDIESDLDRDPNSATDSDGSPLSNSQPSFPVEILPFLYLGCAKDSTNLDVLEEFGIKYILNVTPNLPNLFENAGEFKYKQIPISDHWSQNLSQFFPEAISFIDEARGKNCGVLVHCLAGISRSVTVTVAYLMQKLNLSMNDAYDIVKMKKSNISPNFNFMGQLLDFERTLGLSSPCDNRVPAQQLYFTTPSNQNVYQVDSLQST
Experiment [5] deals with Voltage-gated potassium channel subunit beta-2 (Rattus norvegicus) (UniProt P62483). The experiment can be described thus: inhibitors of rat Kvbeta2 reductase activity – biochemical, NADPH fluorescence, primary screen (AID 622;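 active means fluorescence slope higher than the sample average by over 3 SD, cut at about -0.22 in these data, passing the limit was not always enough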;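 further: slope of raw intensity against log time taken from 70 to 1610 s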). The conditions noted are these: recombinant KvBeta, 4-cyanobenzaldehyde reduction, at 10 µM, stronger effect = higher value.
Chain of Voltage-gated potassium channel subunit beta-2 (Rattus norvegicus) (P62483 whole entry, looked up): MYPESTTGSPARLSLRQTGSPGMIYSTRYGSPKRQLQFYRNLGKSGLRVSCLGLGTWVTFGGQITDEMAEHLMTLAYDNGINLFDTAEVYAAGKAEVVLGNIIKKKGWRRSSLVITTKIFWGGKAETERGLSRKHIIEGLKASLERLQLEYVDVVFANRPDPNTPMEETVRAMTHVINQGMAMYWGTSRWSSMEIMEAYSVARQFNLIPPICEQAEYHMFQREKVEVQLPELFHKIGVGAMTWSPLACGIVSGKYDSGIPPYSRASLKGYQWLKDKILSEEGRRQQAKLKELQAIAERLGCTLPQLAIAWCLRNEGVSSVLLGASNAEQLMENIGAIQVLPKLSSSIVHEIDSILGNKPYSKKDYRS
The target is the same in experiment [6]. The experiment can be described thus: enhancers of rat Kvbeta2 NADPH turnover – biochemical, NADPH fluorescence, primary screen (AID 623;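 active means NADPH fluorescence slope more negative than the mean of all samples by about 3 SD, 99.7% confidence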;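 further: fluorescence intensity change per second fitted from 20 to 320 s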). The conditions noted are these: Recombinant KvBeta, NADPH fluorescence decrease slope, 10 min; at 10 µM; stronger effect = lower value.
Experiment [7] addresses Alpha-2C adrenergic receptor (Homo sapiens) (UniProt P18825). The experiment can be described thus: compounds altering alpha2C-coupled GIRK flux – cell-based, HEK293 alpha2C/GIRK1/2, thallium flux, primary screen (AID 624;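 active means fluorescence slope after compound addition differing from the mean of all screened samples at 99.7% confidence, in either direction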;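 further: slope of fluorescence ratio to pre-addition baseline per second over 15 to 24 s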). To be noted: thallium flux BTC fluorescence, at 10 µM, actives lie on both sides.
Experiment [8] can be described thus: loss of swimming-algae plug formation – whole organism, Chlamydomonas reinhardtii, WT vs cilia-less mutant, absorbance, 96-well, primary screen (AID 463189).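 Further: 0% = wild type cc124 cells in DMSO and 100% = ciliumless bld1 mutant cells.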 The conditions noted are these: Chlamydomonas reinhardtii gravitaxis, OD600 absorbance, 2 days; at 10 µM; stronger effect = higher value.
Experiment [9] is described as follows: blockers of RIG-like receptor reporter activation – cell-based, Sendai virus stimulus, luciferase, 10K MLSCN set, TLR/RLR signaling modifier project, primary screen (AID 602276;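 active means inhibition at or above 50% at 10 µM; inactive means inhibition below 50%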;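 further: firefly luciferase from ISG56 promoter only with Renilla not read in this screen; 0% = Sendai virus plus DMSO and 100% = medium plus DMSO without virus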). To be noted: HEK293 RL24 IRF3 luciferase reporter, at 10 µM, stronger effect = higher value.
Experiment [10] is described as follows: TLR3 IRF3 reporter activation blockers – cell-based, poly I:C stimulus, luciferase, 10K MLSCN set, primary screen (AID 602277;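 active means inhibition of the reporter signal at or above 50%; inactive means inhibition below 50%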). The conditions noted are these: HEK293-TLR3 RL24 IRF3 luciferase reporter, at 10 µM, stronger effect = higher value.
Experiment [11] deals with Muscarinic acetylcholine receptor M4 (Homo sapiens) (UniProt P08173). The experiment can be described thus: M4-linked GIRK flux change, two-sided – cell-based, HEK293 M4/GIRK, thallium flux, BTC-AM, M4 allosteric agonist project, primary screen (AID 625;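 active means fluorescence slope after compound addition differing from the mean of all tested samples at 99.7% confidence, mostly higher but some lower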;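 further: thallium influx through GIRK channels coupled to M4 in HEK293 cells with BTC-AM dye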). The conditions noted are these: at 10 µM, actives lie on both sides.
Chain of Muscarinic acetylcholine receptor M4 (Homo sapiens) (P08173 whole entry, looked up): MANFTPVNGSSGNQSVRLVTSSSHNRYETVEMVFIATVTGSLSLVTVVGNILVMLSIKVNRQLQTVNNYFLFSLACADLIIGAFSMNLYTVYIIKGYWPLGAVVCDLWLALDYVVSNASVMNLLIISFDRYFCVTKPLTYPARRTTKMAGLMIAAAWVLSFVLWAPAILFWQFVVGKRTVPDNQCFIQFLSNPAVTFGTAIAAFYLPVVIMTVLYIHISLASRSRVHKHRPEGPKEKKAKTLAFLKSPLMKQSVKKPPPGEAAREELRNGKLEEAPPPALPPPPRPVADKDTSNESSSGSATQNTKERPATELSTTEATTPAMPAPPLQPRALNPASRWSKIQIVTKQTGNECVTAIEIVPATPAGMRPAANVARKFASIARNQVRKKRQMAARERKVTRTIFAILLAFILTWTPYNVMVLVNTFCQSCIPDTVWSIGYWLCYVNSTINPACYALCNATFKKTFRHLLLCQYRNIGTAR
A short description of experiment [12]: inhibitors of larval lipid processing in zebrafish, primary screen, whole organism, PED6 fluorescence, gall bladder and intestine (AID 686;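 active means a full or partial loss of lipid-probe fluorescence in the fish gall bladder, intestine or both, judged by eye; inactive means no fluorescence loss, or compound toxic to the fish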;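 further: larvae 5 to 7 days old with five fish per well; signal comes from phospholipase A2 cleavage of quenched PED6 carried via bile; overnight exposure to compound and PED6 before scoring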). The conditions noted are these: Zebrafish larvae PED6 lipid processing, fluorescence scoring.
Setting [13] is: measured here: cell density z-score.
The mark [14] stands for this setting: measured here: nuclear c-Myc green intensity z-score.
Where [15] appears, read: measured here: nuclear pErk red intensity z-score, stronger effect = higher value.

Chain of Alpha-2C adrenergic receptor (Homo sapiens) (P18825 whole entry, looked up): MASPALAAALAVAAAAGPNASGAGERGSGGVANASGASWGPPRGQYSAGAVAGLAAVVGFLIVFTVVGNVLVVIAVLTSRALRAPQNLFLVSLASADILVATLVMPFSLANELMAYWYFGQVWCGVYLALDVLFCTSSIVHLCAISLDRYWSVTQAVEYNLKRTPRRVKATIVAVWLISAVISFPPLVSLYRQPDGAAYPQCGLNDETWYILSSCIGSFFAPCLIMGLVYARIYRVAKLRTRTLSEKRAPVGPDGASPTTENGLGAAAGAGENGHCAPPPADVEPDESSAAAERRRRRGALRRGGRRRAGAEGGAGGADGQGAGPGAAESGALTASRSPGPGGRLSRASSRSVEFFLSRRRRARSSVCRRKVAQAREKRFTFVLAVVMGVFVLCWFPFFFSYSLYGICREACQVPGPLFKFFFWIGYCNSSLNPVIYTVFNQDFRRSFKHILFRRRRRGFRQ

Consider `O=c1[nH]c2ccccc2n1CCCN1CCC(n2c(=O)[nH]c3cc(Cl)ccc32)CC1`, for which the inhibition of aggregation in [1] is 13.3% (inactive). In addition, the nuclei count was 79.8% in [1] and 120% in experiment [2]. Also, the inhibition in experiment [2] was -81.4% (inactive); in experiment [4], 12.4% (inactive); in experiment [8] it was 2.96% (inactive) and 11.3% (inactive); in experiment [9] it was 7.67% (inactive); in [10], 18.2% (inactive). In addition, the z-score was -1.29 in experiment [3] (setting [13]), 0.926 in experiment [3] (setting [14]) and 0.563 in [3] (setting [15]). Besides, the fluorescence slope in experiment [5] is -0.455 (inactive). For the same compound, the NADPH fluorescence slope in experiment [6] was -4.5e-05 (inactive). In experiment [7], the slope is 0.00301 (inactive).
Regarding `Cn1cnc(CCN)c1`, in experiment [8], the inhibition is 3.08% (inactive).
Still for that read-out and setting: with `O=C(O)Cc1cnc[nH]1` the figure was 2.27% (inactive).
Take `O=P(c1ccccc1)(c1ccccc1)N1CCCCC1`: the inhibition in [2] is -13.6% (inactive); in experiment [4] it was 18.9% (inactive); in experiment [8], -7.33% (inactive). For the same compound, the nuclei count in [2] turned out to be 99.1%. Further, the z-score was -0.682 in [3] (setting [13]), -0.604 in experiment [3] (setting [14]) and -1.11 in experiment [3] (setting [15]). Moreover, the fluorescence slope is -0.396 (inactive) in experiment [5] and 0.00417 (inactive) in experiment [11]. In [6], the NADPH fluorescence slope is 1.4e-05 (inactive). For the same compound, the call in experiment [12] was inactive.
In the case of `O=C(COc1ccc2ccccc2c1)N1CCN(C2CCN(Cc3ccccc3)CC2)CC1`, in experiment [1], the inhibition of aggregation is 2.5% (inactive). For the same compound, the nuclei count in experiment [1] was determined as 75.6%; in experiment [2], 138%. Besides, the inhibition in experiment [2] is -123% (inactive); in experiment [4], 1.04% (inactive); in experiment [8], 64.5% (active); in experiment [9], 8.43% (inactive); in [10] it was -13.3% (inactive). The z-score in experiment [3] (setting [13]) was 0.592; in experiment [3] (setting [14]) it was -1.17; in [3] (setting [15]), 0.865. Further, the fluorescence slope in experiment [5] is -0.309 (inactive). Further, the NADPH fluorescence slope in [6] was 1.5e-05 (inactive). For the same compound, the slope in [7] is 0.00353 (inactive). Further, in experiment [12], the compound was classed as inactive.
For the compound `c1ccc2c(c1)OCC(C1=NCCN1)O2` (configuration not stated), the inhibition of aggregation in experiment [1] is 2.2% (inactive). In addition, the nuclei count worked out at 109% in [1] and 128% in experiment [2]. Moreover, the inhibition in experiment [2] is -66.1% (inactive); in experiment [4] it was 27.9% (inactive); in [8], -4.66% (inactive) and 22.4% (inactive); in experiment [9], -8.86% (inactive); in experiment [10], 10.1% (inactive). The z-score was 0.816 in [3] (setting [13]), -0.0814 in experiment [3] (setting [14]) and 0.589 in experiment [3] (setting [15]). Further, in experiment [5], the fluorescence slope was 0.111 (active). Also, the NADPH fluorescence slope in experiment [6] was -0.000173 (inactive). Also, the slope in experiment [7] was 0.0054 (inactive). Further, the call in experiment [12] was inactive.
In the case of `CN[C@@H]1C[C@@H](c2ccc(Cl)c(Cl)c2)c2ccccc21`, in experiment [8], the inhibition is 129% (active).
As to `COc1ccc(Cc2nccc3cc(OC)c(OC)cc23)cc1OC`, the inhibition of aggregation in [1] is -8.7% (inactive). In addition, the nuclei count in experiment [1] came out at 110%; in experiment [2] it was 140%. Besides, the inhibition in experiment [2] was -204% (inactive); in [4], 9.37% (inactive); in experiment [8], -20% (inactive) and 8.29% (inactive); in experiment [9], -5.8% (inactive); in [10], -3.94% (inactive). Also, the z-score in [3] (setting [13]) was 1.76; in experiment [3] (setting [14]), -0.33; in experiment [3] (setting [15]), -0.255. Further, the fluorescence slope in experiment [5] was -0.442 (inactive). Also, the NADPH fluorescence slope in experiment [6] was -7e-05 (inactive). In addition, the slope in [7] was 0.00447 (inactive). Further, the outcome in experiment [12] was “inactive; toxic”.
With `N#CC(C#N)=Cc1cc(O)c(O)c(O)c1`, the inhibition in [8] was 7.39% (inactive).
For the compound `C[C@H]1C2Cc3ccc(O)cc3C1(C)CCN2CC1CC1` (some centres not stated), the inhibition in experiment [8] is 8.28% (inactive).
Same read-out and setting: next, `NC(CCP(=O)(O)O)C(=O)O` (configuration not stated): 17.2% (inactive); `CN1CCN(c2ccc3ccccc3n2)CC1`: 23.3% (inactive).
Same read-out and setting: with `CP(=O)(O)CCCN` the figure was 3.64% (inactive); with `C=C(C)[C@H]1Cc2c(ccc3c2O[C@@H]2COc4cc(OC)c(OC)cc4[C@@H]2C3=O)O1`, 4.66% (inactive).
Turning to `CC(=O)CC(C)(C)n1c[n+](C)nn1`, the inhibition in experiment [2] is -59% (inactive); in [4], -5.89% (inactive); in [8], -0.884% (inactive). Also, the nuclei count in experiment [2] amounted to 155%. Moreover, the z-score in [3] (setting [13]) was 0.619; in experiment [3] (setting [14]), -0.892; in experiment [3] (setting [15]), -1.39. Further, the fluorescence slope in experiment [5] was -0.383 (inactive); in [11], 0.00569 (inactive). In [6], the NADPH fluorescence slope is -5.6e-05 (inactive). Further, the compound was classed as inactive in experiment [12].
As to `NC(=O)CN1CC(O)CC1=O` (configuration not stated), the inhibition in experiment [8] is 9.01% (inactive).
Regarding `CC(N)C(=O)OC(C)(C)Cc1ccc(Cl)cc1` (configuration not stated), the inhibition in [8] is -6.83% (inactive).
With `C[N+]1(C)[C@@H]2CC[C@H]1CC(OC(=O)C(CO)c1ccccc1)C2` (some centres not stated), the inhibition of aggregation in experiment [1] is -2.8% (inactive). Further, the nuclei count was 112% in experiment [1]; 123% and 124% in experiment [2]. Besides, the inhibition in experiment [2] was -82.3% (inactive) and -114% (inactive); in [4], 1.48% (inactive) and 15.3% (inactive); in [8], 30.8% (inactive) and -7.87% (inactive); in experiment [9] it was 13.4% (inactive) and 12.2% (inactive); in [10], 35.7% (inactive) and 30.4% (inactive). Also, the z-score in [3] (setting [13]) was -1.12 and 0.779; in experiment [3] (setting [14]), 0.388 and 0.223; in experiment [3] (setting [15]) it was -0.779 and -1.81. Also, in experiment [5], the fluorescence slope was -0.509 (inactive) and -0.518 (inactive). Besides, the NADPH fluorescence slope in experiment [6] is -2.9e-05 (inactive) and -4.5e-05 (inactive). Moreover, the slope in experiment [7] was 0.005 (inactive) and 0.00423 (inactive). Also, the compound was classed as inactive in experiment [12].
